These results are taken from PubChem BioAssay (NCATS).

Assay [1] can be described thus: Cell Viability - Hek293 (AID 427;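 active = compounds whose dose-response curve shows a full or clear partial loss of cell viability, called from curve shape rather than a numeric limit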;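 also: potency is read from the fitted curve at half-maximal effect; cells exposed to compound for 40 hours at 37 °C before reading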). The settings on record: qHTS. The gist of the method: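 HEK293 cells in complete medium were exposed to compound for 40 hr at 37 °C, then cellular ATP was read by CellTiter-Glo luminescence. Data were normalized to DMSO (basal) and 100 uM tamoxifen (100% inhibition), and AC50 came from Hill fits.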
For orientation: In qHTS, concentration-response curves come from the screen itself.

Assay [2] in a line: Cell Viability - SK-N-SH (AID 435; calls by dose curve;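 also: potency is read from the fitted curve at half-maximal effect; compound exposure lasted 40 h at 37 °C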). As to conditions: SK-N-SH neuroblastoma cell viability qHTS. The method, boiled down: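 CellTiter-Glo ATP luminescence, 20 min RT read; cells pre-plated 5 hr, compound 40 hr at 37 °C, 1500 cells/well, complete medium. Normalized DMSO = 0, 100 uM tamoxifen = 100% inhibition; Hill-fit AC50.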
Assay [3] in a line: Cell Viability - N2a (AID 540). Also: nearly all actives have a fitted effect of over 45% in size. Also: potency is read from the fitted curve at half-maximal effect.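 As to activity change, negative = cytotoxicity: plate controls were DMSO alone for no effect and tamoxifen control for full effect.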 The settings on record: N2a mouse neuroblastoma cell viability; activity change, negative = cytotoxicity: at 92.2 µM (top of the series). The gist of the method:
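Mouse neuroblastoma N2a cells (1500/well) were preincubated 5 hr at 37 °C, then exposed to compounds for 40 hr at 37 °C in complete medium. Viability was read as intracellular ATP by CellTiter-Glo luminescence; AC50 from Hill fits.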

The nature of assay [4]: Cell Viability - H-4-II-E (AID 543). Also: nearly all actives have a fitted effect of over 35% in size. Also: potency is read from the fitted curve at half-maximal effect. The settings on record: H-4-II-E rat hepatoma viability; series mostly up to 92.2 µM. The gist of the method: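 Rat hepatoma H-4-II-E cells (1500/well) were plated, incubated 5 hr at 37 °C, then exposed to compounds for 40 hr at 37 °C. Cellular ATP was read by CellTiter-Glo luminescence; AC50 came from Hill-equation fits of concentration-response data.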

Assay [5] can be described thus: Cell Viability - SH-SY5Y (AID 544). Also: nearly all actives have a fitted effect of over 55% in size. Also: potency is read from the fitted curve at half-maximal effect.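 As to viability change, negative = cytotoxic: 0% = DMSO alone and -100% = 100 µM tamoxifen.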 As to conditions: SH-SY5Y neuroblastoma cell viability; viability change, negative = cytotoxic: at 92.2 µM (top of the series). The method, boiled down:
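Human neuroblastoma SH-SY5Y cells (1500/well) in complete medium were exposed to compounds for 40 hr at 37 °C; intracellular ATP was then quantified by CellTiter-Glo luminescence after 20 min at room temperature. AC50 came from Hill-equation concentration-response fits.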

Assay [6] in a line: Cell Viability - LYMP2-001 (AID 921). Also: nearly all actives have a fitted effect of over 70% in size. Also: potency is read from the fitted curve at half-maximal effect. As to conditions: LYMP2-001 lymphoblastoid cell viability; series mostly up to 92.2 µM. The gist of the method: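 CellTiter-Glo luminescence (intracellular ATP) after 24 hr compound exposure at 37 C, 2500 lymphoblastoid cells/well in complete medium. AC50 fitted with standard Hill equation; tetraoctylammonium bromide positive control.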
The nature of assay [7]: MultiTox-Fluor Cytotoxicity Assay - LYMP1-001 - Live Cells (AID 947). Also: potency is read from the fitted curve at half-maximal effect.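 As to activity change, negative = cytotoxicity: 0% = DMSO only and full inhibition = tetraoctylammonium bromide control.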 The settings on record: LYMP1-001 lymphoblastoid cells, live-cell protease fluorescence viability; series mostly up to 92.2 µM.
Assay [8] can be described thus: Cell Viability - LYMP2-005 (AID 967). Also: potency is read from the fitted curve at half-maximal effect. As to conditions: LYMP2-005 lymphoblastoid cell viability; series mostly up to 92.2 µM. The method, boiled down: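 Steps: seed 2500 LYMP2-005 cells/well, incubate 5 h at 37 C, add compound, incubate 24 h at 37 C, add CellTiter-Glo, wait 30 min at RT, read luminescence. Concentration-response data fitted to Hill equation for AC50.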

A short description of assay [9]: Cell Viability - LYMP2-009 (AID 968). Also: nearly all actives have a fitted effect of over 55% in size. Also: potency is read from the fitted curve at half-maximal effect. As to conditions: LYMP2-009 lymphoblastoid cell viability; series mostly up to 92.2 µM.
Assay [10] in a line: Cell Viability - LYMP2-015 (AID 971). Also: nearly all actives have a fitted effect of over 55% in size. Also: potency is read from the fitted curve at half-maximal effect. The settings on record: LYMP2-015 lymphoblastoid cell viability; series mostly up to 92.2 µM. The method, boiled down: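 Human lymphoblastoid cells (2500/well) in complete medium were preincubated 5 hr at 37 C, then compound-treated 24 hr at 37 C. Intracellular ATP was read by CellTiter-Glo luminescence after 30 min at room temperature; AC50 came from Hill-equation concentration-response fits.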

The nature of assay [11]: Cell Viability - LYMP2-019 (AID 973). Also: nearly all actives have a fitted effect of over 55% in size. Also: potency is read from the fitted curve at half-maximal effect.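 As to activity change, negative = cytotoxicity: 0% = DMSO alone and full effect = 92 µM tetraoctylammonium bromide.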 As to conditions: LYMP2-019 lymphoblastoid cell line viability; series mostly up to 92.2 µM. The gist of the method:
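Human lymphoblastoid cells were seeded at 2500 cells/well, preincubated 5 hr at 37 C, then exposed to compounds for 24 hr at 37 C in complete medium. Intracellular ATP was measured by CellTiter-Glo luminescence; AC50 from Hill fits.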

The nature of assay [12]: Cell Viability - LYMP2-021 (AID 974). Also: potency is read from the fitted curve at half-maximal effect. As to activity change, negative = cytotoxicity: % is scaled to controls: 0 for no effect and ±100 for the full control effect. The settings on record: LYMP2-021 lymphoblastoid cells viability; series mostly up to 92.2 µM. The method, boiled down:
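Human lymphoblastoid cells (2500/well) were preincubated 5 hr at 37 C, then exposed to compounds for 24 hr at 37 C in complete medium. Intracellular ATP was read by CellTiter-Glo luminescence; AC50 came from Hill-equation fits of concentration-response data.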

Assay [13] can be described thus: Cell Viability - LYMP2-002 (AID 977).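 Also: compound exposure lasted 24 h at 37 °C.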 Also: potency is read from the fitted curve at half-maximal effect. The settings on record: LYMP2-002 lymphoblastoid cell viability, qHTS; series mostly up to 92.2 µM. The method, boiled down:
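Cytotoxicity is scored as concentration-dependent loss of cellular ATP in a human lymphoblastoid line after 24 hr compound treatment at 37 C. AC50 is obtained by modelling concentration-response data with the Hill equation.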

The nature of assay [14]: Cell Viability - LYMP2-010 (AID 981). Also: nearly all actives have a fitted effect of over 55% in size. Also: potency is read from the fitted curve at half-maximal effect. The settings on record: LYMP2-010 lymphoblastoid cell viability, qHTS; series mostly up to 92.2 µM. The gist of the method:
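Human lymphoblastoid LYMP2-010 cells (2500/well) were preincubated 5 hr at 37 C, then exposed to compounds for 24 hr at 37 C in complete medium. Intracellular ATP was measured by CellTiter-Glo luminescence after 30 min at room temperature; AC50 from Hill-fitted concentration-response.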

Assay [15] is described as follows: Cell Viability - LYMP2-012 (AID 982). Also: potency is read from the fitted curve at half-maximal effect.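 As to activity change, negative = cytotoxicity: 0% = DMSO only and full loss = 92 µM tetraoctylammonium bromide.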 As to conditions: LYMP2-012 lymphoblastoid cell viability qHTS; series mostly up to 92.2 µM.
A short description of assay [16]: qHTS assay for small molecule agonists of retinoid X receptor alpha signaling (AID 588544). As to conditions: HEK293T RXRa-UAS-bla, beta-lactamase reporter, 18 h; 530 nm emission.
Assay [17] can be described thus: qHTS assay for small molecule antagonists of retinoid X receptor alpha signaling (AID 588546; active = well fitted inhibition curve with a large enough effect in the signal ratio, with a control signal flat, not every such curve was filed as active; the % refers to the signal ratio;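 also: cells stimulated with 9-cis-retinoic acid as agonist; % is scaled to controls: 0 for no effect and ±100 for the full control effect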). As to conditions: HEK293T RXRa-UAS-bla, beta-lactamase ratio, antagonist mode; measured here: W530 green channel, cytotoxicity proxy. The gist of the method: (§1)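 Beta-lactamase reporter inhibition, read as CCF4 fluorescence ratio (ex 405, em 460/530 nm) after 2 h at RT. HEK293T UAS-bla cells, 2500/well, were stimulated with 9-cis-RA at 500 or 100 nM final alongside test compound for 18 h at 37 C.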

The target of assay [18] is Retinoic acid receptor RXR-alpha (Homo sapiens) (UniProt P19793). Described as above. As to conditions: HEK293T RXRa-UAS-bla, beta-lactamase ratio, antagonist mode. The gist of the method:
as §1

Assay [19] is described as follows: qHTS assay for small molecule disruptors of the mitochondrial membrane potential - 5 hr assay (AID 651755; calls by dose curve; also: % is scaled to controls: 0 for no effect and ±100 for the full control effect; nearly all actives have a fitted effect of over 40% in size). The settings on record: JC-1-type ratio dye; series mostly up to 92.2 µM. The gist of the method:
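HepG2, 2,000 cells/well, overnight attach; cpd or DMSO 5 hr, 37C/5% CO2; Mito-MPS 30 min 37C; fluor 490/535 + 540/590 nm.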

The nature of assay [20]: qHTS assay for small molecule agonists of the antioxidant response element (ARE) signaling pathway measured by Nrf2-dependant transcriptional activity (AID 720636; active = well fitted curve in the direction sought with a large enough effect in the repeat runs; an effect the other way counts as inactive or inconclusive; also: % of control where 0% means no effect). The settings on record: ARE-luc HepG2, Nrf2 luciferase reporter, 16 h; series mostly up to 92.4 µM. The method, boiled down: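 Attachment 6 hr at 37 C, then compound versus DMSO vehicle for 16 hr in ARE-luc HepG2 cells (1% dialyzed FBS); luminescence recorded 30 min after ONE-Glo addition at room temperature.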

Several values for one entry are separate records, joined by “and”; a condition that tells them apart may be missing. Equal values may be shown once. Inconclusive results are not listed. Activity calls are given as the source filed them. Unless noted, calls follow the shape of the dose curve; as a rule, active = well fitted curve in the direction sought with a large enough effect; inconclusive = small, poorly fitted or top-dose-only effect, or another doubt; inactive = no such curve, though single readings can be large; an effect the other way counts as inactive or inconclusive.

Retinoic acid receptor RXR-alpha (Homo sapiens), sequence (P19793 whole entry, looked up): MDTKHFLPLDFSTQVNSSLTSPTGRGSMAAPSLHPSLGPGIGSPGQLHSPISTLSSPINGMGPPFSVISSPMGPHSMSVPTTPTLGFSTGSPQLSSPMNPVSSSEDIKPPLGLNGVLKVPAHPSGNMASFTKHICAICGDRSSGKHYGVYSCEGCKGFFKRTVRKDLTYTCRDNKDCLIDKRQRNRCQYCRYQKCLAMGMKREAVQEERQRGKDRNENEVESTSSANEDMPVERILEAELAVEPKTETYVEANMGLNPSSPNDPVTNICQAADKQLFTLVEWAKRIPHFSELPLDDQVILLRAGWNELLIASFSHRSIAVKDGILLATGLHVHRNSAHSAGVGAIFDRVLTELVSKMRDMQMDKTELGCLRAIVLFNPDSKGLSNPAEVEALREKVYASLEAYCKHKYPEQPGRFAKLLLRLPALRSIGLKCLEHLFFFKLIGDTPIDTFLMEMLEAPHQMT

On to `Cc1ccc(S(N)(=O)=O)cc1`, for which the Potency in assay [1] and in assay [2] was > 92 µM (inactive) each time. Moreover, the activity change, negative = cytotoxicity in [3] was -12.6% (inactive). The Potency entry in assay [4], in [5], in [6], in [7], in assay [8] and in assay [9] was “inactive” each time. Besides, the Potency entry in [10], in [11], in [12], in [13], in [14] and in assay [15] was “inactive” in each case. Besides, the Potency entry in assay [19] and in assay [20] was “inactive” in each case. The max response in assay [16] is -3.23% and -4.03%; in assay [17] it was -1.11% and -7.98%; in assay [18], 8.77% (inactive) and 1.7% (inactive).

As for `c1cc2c3c(c1)ccc1cccc(c13)C2`, the Potency in [1] and in assay [2] was > 92 µM (inactive) throughout. Moreover, the activity change, negative = cytotoxicity in assay [3] is 0.332% (inactive). Besides, the Potency entry in assay [4], in assay [5], in assay [6], in assay [7], in assay [8] and in assay [10] was “inactive” in each case. Moreover, the Potency entry in [11], in assay [12], in [13], in assay [14], in [15] and in assay [19] was “inactive” throughout. Further, the Potency result in assay [20] is “inactive”. The max response in assay [16] is -13.6%; in [17] it was -1.55%; in assay [18], -11.6% (inactive).

As to `C=C1CC[C@H](O)C/C1=C/C=C1\CCC[C@]2(C)[C@@H]([C@H](C)CCCC(C)C)CC[C@@H]12`, the Potency is 47.1 µM (active) in [2]; 31.6 µM (active) in [3]; 39.8 µM (active) in [4]; 31.6 µM (active) in assay [5]; 39.8 µM (active) in [6]; 39.8 µM (active) in assay [8]. In addition, the Potency in assay [9] was 50.1 µM (active); in assay [10], 39.8 µM (active); in [11], 39.8 µM (active); in assay [12] it was 39.8 µM (active); in assay [14] it was 39.8 µM (active); in assay [15] it was 50.1 µM (active). The Potency entry in assay [19] is “inactive”.

As to `Brc1cc(Br)c(Oc2cc(Br)c(Br)cc2Br)cc1Br`, the Potency in assay [1] and in assay [2] was > 92 µM (inactive) in each case. For the same compound, the Potency entry in [4], in [5], in assay [6], in assay [7], in [8] and in assay [9] was “inactive” throughout. Also, the Potency result in assay [10], in [11], in assay [12], in assay [13], in assay [14] and in [15] was “inactive” each time. For the same compound, the Potency entry in assay [19] and in assay [20] was “inactive” throughout.

For `O=C1c2ccccc2C(=O)C1(O)O`, the activity change, negative = cytotoxicity in assay [3] was -94.6% (active). In addition, the Potency entry in [9], in [12], in assay [13], in [19] and in assay [20] was “inactive” each time. Moreover, the max response in [16] was 5.07%; in assay [17], -5.61%; in assay [18] it was 29.7% (inactive).

With `CC(C)(C)C(=O)C1C(=O)c2ccccc2C1=O`, the Potency in [2] is 20.1 µM (active). For the same compound, in assay [3], the activity change, negative = cytotoxicity is -83% (active). Further, the Potency result in assay [6], in assay [7], in [8], in assay [9], in assay [11] and in assay [12] was “inactive” each time. The Potency result in assay [13], in assay [19] and in assay [20] was “inactive” in each case.

`C/C=C1/C(=O)C[C@H]2[C@@H]3CCC4=CC(=O)CC[C@]4(C)[C@H]3CC[C@]12C`: the Potency in [5] is 25.1 µM (active); in assay [6], 50.1 µM (active); in [14], 39.8 µM (active); in assay [15], 39.8 µM (active). For the same compound, the Potency entry in assay [8] and in assay [19] was “inactive” each time.

In the case of `O=Nc1ccc(Nc2ccccc2)cc1`, the Potency is 30.8 µM (active) in assay [1], 11.5 µM (active) in [2], 31.6 µM (active) in [4] and 2.51 µM (active) in assay [5]. Moreover, in assay [3], the activity change, negative = cytotoxicity is -115% (active). The Potency result in assay [19] is “inactive”.

In the case of `C=CC(=O)OCCCCCCOC(=O)C=C`, the Potency in assay [2] is 50.2 µM (active); in [4], 39.8 µM (active); in assay [6], 31.6 µM (active); in assay [7], 39.8 µM (active); in assay [8], 39.8 µM (active); in assay [9], 39.8 µM (active). Further, the Potency in [10] was 39.8 µM (active); in assay [11], 50.1 µM (active); in assay [12], 39.8 µM (active); in assay [13], 50.1 µM (active); in [14], 39.8 µM (active); in assay [15], 39.8 µM (active). Moreover, the activity change, negative = cytotoxicity in assay [3] is -110% (active). Further, in [5], the viability change, negative = cytotoxic was -98.1% (active). Besides, the max response is 3.42% in assay [16]; 3.39% and -7.34% in assay [17]; -43.4% (inactive) and 3.26% (inactive) in assay [18]. Besides, the Potency entry in assay [19] and in [20] was “inactive” throughout.
